CHX counter – Cycloheximide Counterscreen for Small Molecule Inhibitors of Shiga Toxin; cell reporter, cycloheximide protein synthesis inhibition counterscreen; max response, %; 300,000 tested, 12% active; AID 2314, 2010; in the data active means max response mostly above about 13%, no sharp cut-off; inactive means mostly below about 14%; further: read at 38.3 µM for the half of the compounds with a filed dose; 0% is about no effect
Shiga toxin inh – A qHTS for Small Molecule Inhibitors of Shiga Toxin; Vero cells, Shiga toxin protein synthesis inhibition reporter; inhibition, % at 38.7 µM; 290,000 tested, 9.2% active; in the data active means inhibition mostly above about 28%, no sharp cut-off; inactive means mostly below about 43%; further: 0% is about no effect
HCMV inh – qHTS Assay for inhibitors of the human cytomegalovirus (HCMV) | HFF cells, HCMV-luciferase reporter, 72 h; hits give low values | activity change, negative = inhibition, % at 57.5 µM | 410,000 tested, 4.5% active | AID 1259415, 2018; in the data active means activity change below about -60%; inconclusive means no clear call, values can overlap the other calls; inactive means above about -39%; further: on the % scale 0 is the no-effect control and ±100 the full control effect
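Steps: HFFs plated, 16 h 37C; compounds added; HCMV-luciferase added to MOI 1 PFU/cell; 72 h 37C; OneGlo reagent, 5 min room temperature; luminescence read, normalized to controls.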
Pf growth 48h – Primary qHTS for delayed death inhibitors of the malarial parasite plastid, 48 hour incubation; P. falciparum luciferase growth in erythrocytes, 48 h; Potency, µM (titrated, usually from 28.7 µM), for the others: top-dose activity change, negative = inhibition, most hits filed as inhibitors; 310,000 tested, 5.9% active; AID 504832, 2011; further: potency means the concentration at half of the fitted maximal effect; on the % scale 0 is the no-effect control and ±100 the full control effect
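Luminescence readout; reporter = integrated firefly luciferase in P. falciparum. RBC culture at 2% hematocrit, 0.1% parasitemia final, 37 C/5% CO2; decreased signal taken as growth inhibition.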
Pf growth 96h – Primary qHTS for delayed death inhibitors of the malarial parasite plastid, 96 hour incubation. P. falciparum luciferase reporter growth, 96 h. Potency, µM (top dose mostly 28.7 µM), inactives show at the top dose activity change, negative = inhibition, actives largely listed as inhibitors. 320,000 tested, 6.9% active; further: potency means the concentration at half of the fitted maximal effect; on the % scale 0 is the no-effect control and ±100 the full control effect
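Plates of compound plus infected erythrocytes (2% hematocrit, 0.05% parasitemia final) incubate 96 hours, 37 C, 5% CO2. Detection reagent added; reduced luminescence from the parasites' luciferase reporter flags inhibition.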
* = called active by the depositor; i = inactive; u = inconclusive; x = not tested or not shown; [ ] = remark or other dose. Most compounds without a hit are left out; they make up all but 20% or so of the library. Unless noted, the call rests on the fitted dose curve; in most records, active means well fitted inhibition curve with a large enough effect; inconclusive means small, poorly fitted or top-dose-only effect, or another doubt; inactive means no such curve, though single readings can be large or run the other way.

SMILES	CHX counter	Shiga toxin inh	HCMV inh	Pf growth 48h	Pf growth 96h
CC(C)CC(=O)NC(=S)N1CCN(c2ccc([N+](=O)[O-])cc2Cl)CC1	-3	-4	-67*	-28%	u
Cc1cccc(C)c1N1C(=O)c2cccc([N+](=O)[O-])c2C1=O	0	-10	-63*	6%	u
COc1cccc(N=Cc2nc(-c3ccccc3)oc2OC(C)=O)c1	8	48*	0	49%	147%
COc1ccc(NC(=O)C2Cc3c(-c4ccco4)ccnc3O2)cc1OC (configuration not stated)	x	x	-73*	x	x
COCCN(C(=O)COC(=O)C12CC3CC(CC(Cl)(C3)C1)C2)c1c(N)n(Cc2ccccc2)c(=O)[nH]c1=O	x	x	-13	12µM*	u
O=C(O)c1c(NC(=O)N2CCOCC2)sc2c1CCCC2	13*	29	54	16%[0.00184 µM]	26%
Cc1cc(C)n(-c2ccc(C(=O)N3CCN(S(=O)(=O)c4ccc(OC(F)(F)F)cc4)CC3)cc2)n1	x	x	35	x	x
CCN1C(=O)[C@H]2[C@@H](c3ccc(-c4ccc(OC)cc4)c(OC)c3)N3CCCC[C@@]3(C(=O)OC)[C@H]2C1=O	x	x	9	12µM*	9.3µM*
Cc1ccc(-c2nnnn2C2C/C(=N\NC(N)=S)C3OCC2O3)cc1 (configuration not stated)	20*	39	14	8%	u
O=C(CC(c1ccccc1)C1CCCCC1=O)c1ccccc1 (configuration not stated)	x	x	17	x	x
COc1ccc(CNC(=O)CCCCCn2c(=O)[nH]c3ccccc3c2=O)cc1	x	x	30	x	x
COc1ccc(Cn2c(C3CC3)nc3ccc(NC(=O)c4cccnc4)cc3c2=O)cc1	22*	54*	x	u	0%
CCN(CC)CCn1c2c(c(SCC(=O)Nc3cccc(C(F)(F)F)c3)nc1=O)CCC2	x	x	85	x	x
C/C(CC(=O)N1CCN(C=O)CC1)=N\NC(=O)c1cc2ccccc2cc1O	2	5	-64*	-10%	-9%
CCC1(C)Cc2c(sc3nnn(Cc4ccccc4Cl)c(=O)c23)CO1 (configuration not stated)	6	-13	-60*	u	u
CCOC(=O)CSc1nc(-c2ccccc2)nc2ccccc12	-4	-3	-8	1%	73%
COc1ccc(-c2coc3cc(OC4OC(CO)C(O)C(O)C4O)ccc3c2=O)cc1 (configuration not stated)	37*	47*	34	30%	12µM*
CN(C)c1ccc(-c2ccc3c(=O)c4ccccc4n(C)c3c2)cn1	58*	87*	-21	85%	129%
O=C(CNC(=O)c1ccccc1F)NC1=NCCS1	9	22	-8	88%	8%
N#Cc1ccc(C(=O)Nc2ccc3ccccc3c2)cc1	26*	103*	13	216%	171%
Cc1ccccc1OCc1nc(-c2ccc(NC(=O)c3cccs3)cc2)no1	50*	154*	59	u	u
C/C=C(\C=C\[C@@H](C)C/C=C/CC/C=C/C=C\C[C@@H](OC)/C(C)=C\C=C(C)C)CC(=O)O	13	25	x	x	x
Cc1cc(C)c(C#N)c(SCC(=O)Nc2ccc3c(c2)OCO3)n1	26*	28*	32	99%	132%
COc1ccc(OC)c(-n2c(C)cc(/C=C3\C(=N)N4N=C(CC(=O)N5CCOCC5)SC4=NC3=O)c2C)c1	1	-1	u	u	12µM*
CC[C@@H](CCC=C(C)C)C(=O)N(Cc1ccccc1)c1ccccc1	x	x	-27	8.3µM*	u
SMILES	CHX counter	Shiga toxin inh	HCMV inh	Pf growth 48h	Pf growth 96h
CCOC(=O)C1=CC[C@@H](c2cccc(Br)c2)N(S(=O)(=O)c2ccc(F)cc2)[C@H]1c1cccc(Cl)c1	x	x	-74*	x	x
CP(=O)(Nc1cc(Cl)ccc1Cl)c1nc2c(s1)CCCC2 (configuration not stated)	-3	-5	-2	-5%	41%
O=S(=O)(c1ccccc1)c1nnn2c1nc(NCc1ccc(F)cc1)c1sccc12	x	x	24	x	x
CCCC(CCC)C(=O)Nc1ccc2c(c1)N(C(=O)CN1CCN(C)CC1)c1ccccc1CC2	-1	28	-17	5.2µM*	-6%
NC(=O)COc1ccc(-c2noc(COc3ccc(Cl)cc3)n2)cc1	x	x	17	x	x
CCNC(=O)c1cc2c(c(-c3cccc(-c4cccc(C(=O)N(C)C)c4)c3)n1)[C@@H](CCO)N(S(=O)C(C)(C)C)C2 (some centres not stated)	x	x	-10	x	x
CC(C)C(NS(=O)(=O)c1ccc2c(c1)C(C)(C)C(=O)N2C)C(=O)NCc1ccc(F)cc1 (configuration not stated)	-1	15	0	3%	u
CCc1ccccc1NS(=O)(=O)c1ccc2c(c1)CC(=O)N2	x	x	-4	x	x
C=CCN1C(=O)[C@@H]2Cc3c([nH]c4ccccc34)C(c3cc(OC)c(OC)c(OC)c3)N2C1=S (some centres not stated)	0	-8	57	8.3µM*	u
CC(C)OP(=O)(CCP(=O)(OC(C)C)OC(C)C)OC(C)C	-1	-8	12	1%	1%
CC1=C(c2ccc(C(C)C)cc2)S(=O)(=O)N=C1N1CCN(c2ccc(F)cc2)CC1	x	x	-27	x	x
COc1cc(NC(=O)N2CCc3nc(NCc4cccc(Oc5ccccc5)c4)ncc3C2)cc(OC)c1OC	x	x	-92*	x	x
CCOC(=O)[C@H]1[C@H]2COc3ccccc3[C@@H]2N2C(=O)c3cc(OC)c(OC)cc3NC(=O)[C@@]12C	x	x	-2	u	u
O=C(COC(=O)CCc1c[nH]c2ccccc12)Nc1ccccc1C(F)(F)F	x	x	-94*	-17%	31%
Cc1ccc(-c2cn(-c3ccccc3)c(SCC(N)=O)n2)cc1C	37*	43*	16	39%	6%
O=c1c2ccccc2sn1-c1cccc(Cl)c1	x	x	-28	x	x
Nc1cc(=O)[nH]c(=O)n1CCCc1ccccc1	x	x	-73*	x	x
Cn1sc2ccccc2c1=O	x	x	-1	x	x
